The text below walks through data of PubChem BioAssay.

The source made the active and inactive calls.

Assay [1] concerns Plasmodium falciparum Sir2 (PF13_0152, Sir2A). The experiment in a line: Plasmodium falciparum Sir2A binding compounds – biochemical, small-molecule microarray, 635 nm fluorescence, primary screen (AID 1098).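 Further: score merges spot fluorescence intensity with its signal-to-noise ratio.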 As to conditions: fluorescence 635 nm, higher = more signal.
The nature of assay [2]: probe aDKK1 binding to arrayed compounds – biochemical, biotinylated probe, 635/667 nm fluorescence, primary screen (AID 1099).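 Further: score merges 667nm spot fluorescence with signal to noise across triplicate slides.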 As to conditions: small-molecule microarray, higher = more signal.
Assay [3] is described as follows: probe aCHRDL2 binding to arrayed compounds – biochemical, biotinylated probe, 635/667 nm fluorescence, primary screen (AID 1100). Particulars: small-molecule microarray, higher = more signal.
Assay [4] can be described thus: change in splice reporter luminescence, either direction, cell-based, HEK293, spliceosome inhibition project, primary screen (AID 1101).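 Further: HEK293 cells carrying a splicing-competent luciferase reporter gene; test concentration not given here.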 Particulars: HEK293 splicing luciferase reporter, 24 h, higher = more signal, called active from +8 up or from −8 down. (Reporter assays use an easily measured gene product as a stand-in for the process of interest.)
For assay [5], the target named is Fibroblast growth factor 10 (Homo sapiens) (UniProt O15520). The experiment in a line: compounds binding fibroblast growth factor 10 – biochemical, small-molecule microarray, 635 nm fluorescence, primary screen (AID 1102). Particulars: FGF10 binding, fluorescence 635 nm, higher = more signal.
The subject of assay [6] is glycogen synthase kinase-3 (GSK3A per assay name; protocol says GSK3B). Kind of assay: compounds binding glycogen synthase kinase-3 – biochemical, small-molecule microarray, 635 nm fluorescence, GSK3A, primary screen (AID 1103). Further: the record names both GSK3A and GSK3B. Particulars: fluorescence 635 nm, higher = more signal.
Assay [7] addresses Epidermal growth factor receptor (Homo sapiens) (UniProt P00533). Kind of assay: compounds binding epidermal growth factor receptor – biochemical, small-molecule microarray, 635 nm fluorescence, primary screen (AID 1104).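 Further: score merges 667 nm emission intensity with spot signal to noise over triplicate slides.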 Particulars: EGFR binding, higher = more signal.
Assay [8] deals with Follistatin-related protein 3 (Homo sapiens) (UniProt O95633). Kind of assay: compounds binding follistatin-related protein 3 – biochemical, small-molecule microarray, 635 nm fluorescence, primary screen (AID 1105).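 Further: score merges emission near 667 nm and signal to noise per printed spot across three slides.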 As to conditions: FSTL3 binding, higher = more signal.
For assay [9], the target named is Dickkopf-related protein 1 (Homo sapiens) (UniProt O94907). The experiment in a line: small molecules binding DKK1 protein – biochemical, small-molecule microarray, 635 nm fluorescence scan, primary screen (AID 1106).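 Further: score merges emission near 667 nm with signal to noise over three replicate slides.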 As to conditions: higher = more signal.
Assay [10] deals with Inhibin beta A chain (activin A). Kind of assay: small molecules binding activin A – biochemical, small-molecule microarray, 635 nm fluorescence scan, primary screen (AID 1107).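 Further: mouse activin A protein probed at 4.33 µg/mL on printed slides; score merges bound-protein fluorescence near 667 nm with spot signal-to-noise.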 As to conditions: INHBA, higher = more signal.
The subject of assay [11] is Human papillomavirus type 1a protein E7 (residues 44-93). The experiment in a line: small molecules binding HPV E7 44-93 – biochemical, small-molecule microarray, residues 44-93, 635 nm fluorescence, primary screen (AID 1108).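 Further: E7 fragment applied at 1 µg/mL in TBST for 1 h at 4 C; score combines spot fluorescence with its signal to noise ratio.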 Particulars: fluorescence 635 nm, higher = more signal.
A short description of assay [12]: hepatitis C replication reporter changes, two-sided – Huh7 cells, luciferase reporter, HCV replication inhibitor project, primary screen (AID 1109).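 Further: huh7 hepatoma cells harbouring a luciferase neomycin HCV replicon reporter; luciferase luminescence as measure of HCV replicon replication; test concentration not given here.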 As to conditions: Huh7 HCV replicon luciferase reporter, 48 h; higher = more signal.
Assay [13] deals with Left-right determination factor 2 (Homo sapiens) (UniProt O00292). Kind of assay: small molecules binding LEFTY2 protein – biochemical, small-molecule microarray, 635 nm fluorescence scan, primary screen (AID 1110). Particulars: higher = more signal.
Assay [14] concerns the target Calmodulin-1 (Homo sapiens) (UniProt P0DP23). Kind of assay: small molecules binding calmodulin-1 with EGTA – biochemical, small-molecule microarray, Cy5-labelled CALM1, profiling panel (AID 1111).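 Further: labelled calmodulin applied in Tris saline Tween buffer holding calcium plus EGTA and DTT.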 Particulars: Cy5-CALM1 binding fluorescence, higher = more signal.
For assay [15] the target is unchanged. Kind of assay: small molecules binding Ca-loaded calmodulin-1 – biochemical, small-molecule microarray, Cy5-labelled CALM1, plus calcium, artefact control for SMM control-protein annotation, profiling panel (AID 1112).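 Further: score merges spot fluorescence with signal to noise from triplicate slides.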 As to conditions: Cy5-CALM1 binding fluorescence, higher = more signal.
Assay [16] can be described thus: probe aWnt5a binding to arrayed compounds – biochemical, biotinylated probe, 635/667 nm fluorescence, primary screen (AID 1113).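 Further: score merges 667 nm fluorescence intensity with signal-to-noise per printed feature.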 As to conditions: small-molecule microarray, higher = more signal.
Assay [17] in a line: probe aShh binding to arrayed compounds – biochemical, biotinylated probe, 635/667 nm fluorescence, primary screen (AID 1114).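 Further: probe is biotin-labelled aShh protein from a stem cell growth factor screen; measures binding of labelled protein to compounds printed on the slide; score merges feature fluorescence at 667 nm with signal-to-noise.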 Particulars: small-molecule microarray, higher = more signal.
Assay [18] can be described thus: probe aNog binding to arrayed compounds – biochemical, biotinylated probe, 635/667 nm fluorescence, primary screen (AID 1115).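 Further: probe is biotinylated aNog protein used at 0.15 µg/mL for 1 h at 4 C; z-score combines 667 nm fluorescence of each spot with its signal to noise.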 Particulars: small-molecule microarray, higher = more signal.
Assay [19] deals with Torsin-1A-interacting protein 1 (Homo sapiens) (UniProt Q5JTV8). Kind of assay: compound microarray binding of lysate hLAP1 – cell lysate, small-molecule microarray, COS7 lysate, 635/667 nm fluorescence, primary screen (AID 1116). Particulars: 635 nm fluorescence, higher = more signal.
Assay [20] deals with Alpha-bungarotoxin (Bungarus multicinctus) (UniProt P60615). The experiment in a line: compounds binding labelled alpha-BTX control protein – biochemical, small-molecule microarray, Alexa647 label, 635/667 nm fluorescence, artefact control for SMM control protein annotation, profiling panel (AID 1117). As to conditions: alpha-BTX-A647 binding fluorescence, higher = more signal.
Sequence of Alpha-bungarotoxin (Bungarus multicinctus) (P60615 whole entry, looked up): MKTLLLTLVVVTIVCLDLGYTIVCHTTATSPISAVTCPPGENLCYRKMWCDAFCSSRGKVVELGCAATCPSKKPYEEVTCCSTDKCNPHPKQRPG

Sequence of Follistatin-related protein 3 (Homo sapiens) (O95633 whole entry, looked up): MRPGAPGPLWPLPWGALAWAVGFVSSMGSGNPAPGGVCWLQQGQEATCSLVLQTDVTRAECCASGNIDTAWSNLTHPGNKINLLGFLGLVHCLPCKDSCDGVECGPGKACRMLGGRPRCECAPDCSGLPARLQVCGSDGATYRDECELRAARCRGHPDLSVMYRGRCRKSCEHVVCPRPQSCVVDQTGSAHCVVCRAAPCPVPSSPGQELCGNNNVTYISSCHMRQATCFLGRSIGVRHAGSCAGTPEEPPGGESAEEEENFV
Sequence of Left-right determination factor 2 (Homo sapiens) (O00292 whole entry, looked up): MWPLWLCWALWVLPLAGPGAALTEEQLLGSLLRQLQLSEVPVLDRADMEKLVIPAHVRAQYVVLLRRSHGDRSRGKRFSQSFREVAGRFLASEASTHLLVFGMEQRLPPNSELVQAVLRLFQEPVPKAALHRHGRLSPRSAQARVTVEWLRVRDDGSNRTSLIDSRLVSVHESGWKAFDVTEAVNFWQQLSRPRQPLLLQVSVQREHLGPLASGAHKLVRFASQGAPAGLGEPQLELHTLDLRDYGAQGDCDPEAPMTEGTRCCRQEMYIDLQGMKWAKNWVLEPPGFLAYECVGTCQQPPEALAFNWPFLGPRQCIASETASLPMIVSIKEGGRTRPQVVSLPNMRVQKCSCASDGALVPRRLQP
Sequence of Dickkopf-related protein 1 (Homo sapiens) (O94907 whole entry, looked up): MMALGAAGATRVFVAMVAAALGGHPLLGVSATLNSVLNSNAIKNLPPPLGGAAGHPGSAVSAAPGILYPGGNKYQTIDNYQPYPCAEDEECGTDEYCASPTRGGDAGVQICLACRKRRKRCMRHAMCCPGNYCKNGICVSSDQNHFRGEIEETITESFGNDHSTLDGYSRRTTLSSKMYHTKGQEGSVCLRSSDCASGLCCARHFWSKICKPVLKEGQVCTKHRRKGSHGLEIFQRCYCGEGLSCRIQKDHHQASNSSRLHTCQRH
Sequence of Fibroblast growth factor 10 (Homo sapiens) (O15520 whole entry, looked up): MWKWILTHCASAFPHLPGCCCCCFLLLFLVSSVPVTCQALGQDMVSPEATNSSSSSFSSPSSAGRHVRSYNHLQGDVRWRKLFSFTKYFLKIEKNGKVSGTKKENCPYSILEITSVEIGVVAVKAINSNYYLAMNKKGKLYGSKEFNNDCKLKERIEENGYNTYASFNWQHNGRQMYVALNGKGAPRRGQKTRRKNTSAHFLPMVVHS
Sequence of Torsin-1A-interacting protein 1 (Homo sapiens) (Q5JTV8 whole entry, looked up): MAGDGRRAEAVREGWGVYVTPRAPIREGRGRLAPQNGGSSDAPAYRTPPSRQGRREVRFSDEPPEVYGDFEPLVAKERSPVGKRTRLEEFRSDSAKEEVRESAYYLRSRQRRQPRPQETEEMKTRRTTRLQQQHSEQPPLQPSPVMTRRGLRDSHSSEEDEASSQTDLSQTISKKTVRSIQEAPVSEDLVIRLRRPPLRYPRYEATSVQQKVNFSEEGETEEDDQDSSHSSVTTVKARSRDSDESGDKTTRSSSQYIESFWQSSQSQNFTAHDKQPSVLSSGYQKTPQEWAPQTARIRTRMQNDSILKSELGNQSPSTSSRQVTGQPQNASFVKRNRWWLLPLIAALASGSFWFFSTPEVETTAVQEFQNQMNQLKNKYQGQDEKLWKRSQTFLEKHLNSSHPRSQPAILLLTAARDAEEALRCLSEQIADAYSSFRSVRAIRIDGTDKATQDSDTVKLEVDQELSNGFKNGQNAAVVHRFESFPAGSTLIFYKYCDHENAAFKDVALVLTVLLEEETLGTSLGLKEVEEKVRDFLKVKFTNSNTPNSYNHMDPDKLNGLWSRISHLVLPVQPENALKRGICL
Sequence of Epidermal growth factor receptor (Homo sapiens) (P00533 whole entry, looked up): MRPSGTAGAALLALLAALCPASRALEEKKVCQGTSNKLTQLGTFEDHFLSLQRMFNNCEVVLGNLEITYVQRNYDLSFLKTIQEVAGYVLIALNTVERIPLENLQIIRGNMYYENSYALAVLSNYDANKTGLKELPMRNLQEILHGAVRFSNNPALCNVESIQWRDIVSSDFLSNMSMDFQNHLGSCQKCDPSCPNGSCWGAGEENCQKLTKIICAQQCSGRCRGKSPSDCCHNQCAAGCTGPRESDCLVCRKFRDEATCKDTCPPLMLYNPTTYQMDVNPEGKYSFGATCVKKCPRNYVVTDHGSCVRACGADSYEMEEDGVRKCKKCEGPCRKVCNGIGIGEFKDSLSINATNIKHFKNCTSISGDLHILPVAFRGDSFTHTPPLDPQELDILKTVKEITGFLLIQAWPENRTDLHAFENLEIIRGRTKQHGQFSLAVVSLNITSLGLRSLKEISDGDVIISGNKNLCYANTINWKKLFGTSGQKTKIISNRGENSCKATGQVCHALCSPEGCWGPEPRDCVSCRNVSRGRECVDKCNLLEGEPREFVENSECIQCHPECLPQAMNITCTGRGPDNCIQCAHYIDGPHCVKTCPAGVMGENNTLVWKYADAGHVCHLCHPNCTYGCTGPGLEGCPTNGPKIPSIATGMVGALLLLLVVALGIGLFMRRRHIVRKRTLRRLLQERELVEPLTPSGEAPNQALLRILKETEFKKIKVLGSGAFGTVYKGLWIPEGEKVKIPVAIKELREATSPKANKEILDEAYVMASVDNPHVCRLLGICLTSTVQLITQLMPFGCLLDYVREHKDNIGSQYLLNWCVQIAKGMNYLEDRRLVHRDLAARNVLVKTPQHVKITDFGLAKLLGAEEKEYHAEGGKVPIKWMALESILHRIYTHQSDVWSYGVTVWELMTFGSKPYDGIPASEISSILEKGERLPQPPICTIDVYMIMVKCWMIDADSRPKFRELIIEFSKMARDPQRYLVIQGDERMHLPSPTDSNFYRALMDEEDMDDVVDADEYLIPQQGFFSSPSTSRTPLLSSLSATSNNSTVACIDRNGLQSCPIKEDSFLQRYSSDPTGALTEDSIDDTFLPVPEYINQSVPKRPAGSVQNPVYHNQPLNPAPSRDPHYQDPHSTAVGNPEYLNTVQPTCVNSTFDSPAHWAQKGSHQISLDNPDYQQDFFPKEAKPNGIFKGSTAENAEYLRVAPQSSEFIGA

Consider `O=C1O[C@@H](c2ccccc2)[C@@H](c2ccccc2)N2[C@@H](c3ccccc3OCCO)[C@]3(C(=O)Nc4ccc(C#CCCO)cc43)[C@@H](C(=O)N3CCCCCCC3)[C@H]12`, for which the composite z-score in assay [1] is 2.19; in assay [2] it was 3.2; in assay [3], 1.87; in [5], 1.71; in assay [6] it was 1.45; in assay [7], 2.05. Moreover, the composite z-score in assay [8] was determined as 1.78; in assay [9], 2.69; in assay [10] it was 2.05; in assay [11] it was 1.51; in assay [13] it was 1.82; in [14], 3.18. The composite z-score came to 1.89 in assay [15]; 1.64 in assay [16]; 3.42 in assay [17]; 3.79 in assay [18]; 5.67 in assay [19]; 4.61 in assay [20]. The z-score in assay [4] was -1.32 (inactive); in assay [12], -1.74.

For `COc1ccc(C(O)C2C=CC3C(=O)N(c4ccccc4)C(=O)C3N2Nc2ccc([N+](=O)[O-])cc2)cc1` (stereo not given), the composite z-score in [1] was 1.43; in assay [2] it was 1.37; in assay [3] it was 1.23; in assay [5], 0.774; in assay [6] it was 0.998; in assay [7], 0.0207. The composite z-score was 0.952 in assay [8]; -0.655 in assay [9]; 0.918 in [10]; 0.487 in [11]; -0.425 in assay [13]; 1.45 in [14]. In addition, the composite z-score in assay [15] was 0.622; in [16] it was 0.315; in assay [17] it was 0.109; in assay [18], -0.064; in assay [19] it was 1.66; in assay [20], 1.32. The results for the z-score in [4] and in assay [12] were 0.304 (inactive) and -0.925, respectively.

Take `C=CCOC(=O)[C@H]1[C@@H]2C(=O)O[C@@H](c3ccccc3)[C@@H](c3ccccc3)N2[C@@H](c2ccc(OCCOC(=O)[C@@H]3C[C@@H]4C(=O)N[C@@H](CCCCN(C)C)C(=O)N4[C@@H]3c3ccc(O)cc3)cc2)[C@]12C(=O)Nc1ccccc12`: the composite z-score was found to be 0.913 in assay [1]; 0.173 in assay [2]; 0.0016 in assay [3]; 1.03 in assay [5]; 1.32 in assay [6]; 0.961 in assay [7]. Also, the composite z-score in assay [8] was 1.43; in [9], 1.27; in assay [10], -0.471; in assay [11], -0.541; in assay [13], 1.08; in [14], -1.35. Moreover, the composite z-score in assay [15] was -1.07; in [16], -0.124; in assay [17], -0.0709; in assay [18] it was -0.106; in assay [19] it was 1.17; in assay [20], -0.23. In addition, the z-score is -0.311 (inactive) in assay [4] and -2.88 in [12].

For the compound `COCCCNC(=O)[C@@]1(Cc2ccccc2N=[N+]=[N-])COC(c2ccc(OCCCO)cc2)=N1`, the composite z-score in assay [1] was 0.955; in assay [2], 0.516; in [3] it was 1.17; in [5], 0.475; in assay [6], -0.331; in assay [7], -0.027. Further, the composite z-score in assay [8] was -0.121; in assay [9], -0.599; in [10], 1.61; in [11], 1.44; in assay [13], 0.185; in [14], 1.43. The composite z-score in [15] turned out to be 0.414; in assay [16] it was 0.0165; in [17], 0.284; in assay [18] it was 0.747; in assay [19] it was 2; in assay [20] it was 2.18. In addition, the z-score in assay [4] is 0.989 (inactive); in assay [12], -0.899.

Regarding `C=CCC(OC(C)=O)[C@@H]1[C@@H](N(Cc2ccc(-c3ccccc3)cc2)C(=O)Cc2ccc(F)cc2)c2cc(OCCCO)ccc2N1C(=O)Cc1ccc(OC)cc1` (stereo not given in full), the composite z-score in [1] was -0.383; in assay [2], -0.129; in assay [3] it was 0.0545; in assay [5] it was -0.0269; in assay [6], 0.0082; in assay [7], -0.244. The composite z-score was 0.359 in assay [8]; -0.139 in assay [9]; 1.14 in [10]; -0.0218 in assay [11]; 0.0922 in [13]; 0.498 in assay [14]. For the same compound, the composite z-score in [15] was -0.124; in [16], -0.0478; in [17] it was -0.343; in assay [18], -0.394; in [19] it was -0.002; in [20] it was 0.215. Further, the z-score in assay [4] was -0.599 (inactive); in assay [12] it was -0.71.
